Test results published in PubChem BioAssay AID434931 (National Center for Advancing Translational Sciences (NCATS), 2010).
“And” between values parts separate entries of the source, which are not always exact repeats. Equal values may be shown once. Inconclusive results are not listed. The source made the active and inactive calls. Calls follow the shape of the dose curve; as a rule, active = well fitted inhibition curve with a large enough effect; inconclusive = small, poorly fitted or top-dose-only effect, or another doubt; inactive = no such curve, though single readings can be large or run the other way.

Target: Neuropeptide S receptor (Homo sapiens) (UniProt Q6W5P4)
Assay: Confirmation Concentration-Response Assay for Antagonists of the Neuropeptide S Receptor: Robust Characterization of Calcium Signal Transduction
Settings: CHO-NPSR cells, NPS-induced calcium fluorescence (FDSS); series mostly up to 31.6 µM

Sequence of Neuropeptide S receptor (Homo sapiens) (Q6W5P4 whole entry, looked up): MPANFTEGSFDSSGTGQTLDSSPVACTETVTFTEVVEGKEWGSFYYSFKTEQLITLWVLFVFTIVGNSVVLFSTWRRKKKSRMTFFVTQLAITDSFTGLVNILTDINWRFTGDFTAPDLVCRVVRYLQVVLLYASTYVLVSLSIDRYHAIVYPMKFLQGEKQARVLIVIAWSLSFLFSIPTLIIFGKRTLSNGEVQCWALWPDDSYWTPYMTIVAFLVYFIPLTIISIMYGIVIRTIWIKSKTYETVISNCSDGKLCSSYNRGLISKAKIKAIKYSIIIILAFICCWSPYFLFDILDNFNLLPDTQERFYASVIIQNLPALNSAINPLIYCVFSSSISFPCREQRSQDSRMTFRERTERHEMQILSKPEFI

SMILES | Potency
COc1cccc(C2c3c(ncn(-c4cccc(F)c4)c3=N)Oc3ccc4ccccc4c32)c1 (centres undefined) | 0.0695 µM (active)
COc1ccc(C2c3c(ncn(CCCc4ccccc4)c3=N)Oc3ccc4ccccc4c32)cc1OC (centres undefined) | 3.91 µM (active)
N=c1c2c(ncn1-c1ccccc1)Oc1ccc3ccccc3c1C2c1ccc2c(c1)CCO2 (centres undefined) | 0.124 µM (active)
COc1cccc(C2c3c(ncn(-c4ccc(F)cc4)c3=N)Oc3ccc4ccccc4c32)c1 (centres undefined) | 2.2 µM (active)
N=c1c2c(ccn1CCCc1ccccc1)Oc1ccc3ccccc3c1C2c1ccccc1 (centres undefined) | 3.48 µM (active)
COc1cccc(C2c3c(ncn(-c4ccccc4SC)c3=N)Oc3ccc4ccccc4c32)c1 (centres undefined) | 0.0246 µM (active)
COc1ccc(C2c3c(ncn(CCN4CCOCC4)c3=N)Oc3ccc4ccccc4c32)cc1OC (centres undefined) | 0.438 µM (active)
N=c1c2c(ncn1-c1ccccc1)Oc1ccc3ccccc3c1C2c1ccc2c(c1)OCO2 (centres undefined) | 0.619 µM (active)
Fc1ccc(-c2c(P(=S)(c3ccccc3)c3ccccc3)n3ccccc3[n+]2C/C=C/c2ccccc2)cc1 | 0.0201 µM (active)
COc1cccc(C2c3c(ncn(-c4ccc(C(C)(C)C)cc4)c3=N)Oc3ccc4ccccc4c32)c1 (centres undefined) | 1.24 µM (active)
COc1ccc(C2C3=C(N=CN(CCN4CCOCC4)C3N)Oc3ccccc32)cc1OC (centres undefined) | inactive
COc1cccc(C2c3c(ncn(-c4cccc(C#N)c4)c3=N)Oc3ccc4ccccc4c32)c1 (centres undefined) | 2.76 µM (active)
COc1cccc(C2c3c(ncn(-c4ccc(C#N)cc4)c3=N)Oc3ccc4ccccc4c32)c1 (centres undefined) | 1.39 µM (active)
COc1cccc(C2c3c(ncn(-c4ccccc4C(C)(C)C)c3=N)Oc3ccc4ccccc4c32)c1 (centres undefined) | 1.74 µM (active)
N=c1c2c(ccn1Cc1ccccc1)Oc1ccc3ccccc3c1C2c1ccccc1 (centres undefined) | 3.91 µM (active)
N=c1c2c(ccn1CCc1ccccc1)Oc1ccc3ccccc3c1C2c1ccccc1 (centres undefined) | 0.492 µM (active)
CCOC(=O)CC(=O)Nc1ncnc2c1C(c1ccccc1)c1c(ccc3ccccc13)O2 (centres undefined) | 0.552 µM (active)
Cc1nc2ccccn2c1C(O)(c1ccccc1)c1ccccc1 | 11.3 µM (active)
COc1cccc(C2c3c(ncn(-c4cccc(OC)c4)c3=N)Oc3ccc4ccccc4c32)c1 (centres undefined) | 0.391 µM (active)
COc1cccc(C2c3c(ncn(Cc4cccs4)c3=N)Oc3ccc4ccccc4c32)c1 (centres undefined) | 3.1 µM (active)
COc1cccc(C2c3c(ncn(-c4ccccc4Cl)c3=N)Oc3ccc4ccccc4c32)c1 (centres undefined) | 4.38 µM (active)
COc1cccc(C2c3c(ncn(-c4ccccc4C)c3=N)Oc3ccc4ccccc4c32)c1 (centres undefined) | 5.52 µM (active)
COc1ccc(C2c3c(nc(C)[nH]c3=O)Oc3ccc4ccccc4c32)cc1OC (centres undefined) | inactive
CCC(C)(CCN1CCOCC1)N(Cc1cc2ccccc2n(C)c1=O)C(=O)C1CCCCC1 (centres undefined) | 0.00135 µM (active)
COc1cccc(C2c3c(ncn(-c4ccccc4)c3=N)Oc3ccc4ccccc4c32)c1 (centres undefined) | 1.55 µM (active) and 139 nM (active)
COc1ccc(-n2cnc3c(c2=N)C(c2cccc(OC)c2)c2c(ccc4ccccc24)O3)cc1 (centres undefined) | 1.74 µM (active)
COc1cccc(C2c3c(ncn(-c4ccc(C)cc4)c3=N)Oc3ccc4ccccc4c32)c1 (centres undefined) | 2.46 µM (active)
COc1cccc(C2c3c(ncn(-c4cccc(Br)c4)c3=N)Oc3ccc4ccccc4c32)c1 (centres undefined) | 2.46 µM (active)
COc1ccccc1C1c2c(ncn(-c3ccccc3)c2=N)Oc2ccc3ccccc3c21 (centres undefined) | 4.92 µM (active)
